Data reported in the supplement of paper PMC8975748.
Counter-ions that a name gives are not always drawn.

system: Saccharomyces cerevisiae BY4741 SeMeCo community; assay: z-score of subpopulation abundance vs DMSO median, subpopulation auxotrophic for UM; higher = larger share of this subpopulation than in DMSO controls; settings: 10 µM; 24 h; SM minimal medium; subpopulation (auxotrophy): UM
Method: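 Fluorescent four-plasmid SeMeCo (self-establishing metabolically cooperating S. cerevisiae BY4741 community; plasmids pH-mRuby2, pL-mWasabi, pU-eCFP, pM-TagRFP657) was grown 24 h in minimal SM medium with each Selleck FDA-approved drug at 10 µM in 384-well plates. Cells were fixed and imaged by high-content confocal microscopy. For each auxotrophic subpopulation (and the prototroph), a z-score gives the deviation from the DMSO vehicle-control population median.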

| SMILES | z-score of subpopulation abundance |
| --- | --- |
| COc1ccc(C=O)cc1 [p-Anisaldehyde] | -0.71 |
| CN1c2ccccc2C(NCCCCCCC(=O)O)c2ccc(Cl)cc2S1(=O)=O (stereo not given) [Tianeptine sodium] | 0.21 |
| CN[C@@H]1[C@@H](O)[C@@H](O[C@@H]2[C@@H](O)[C@H](O[C@H]3O[C@H]([C@@H](C)O)[C@@H](O)[C@H](O)[C@H]3N)[C@@H](N)C[C@H]2N)OC[C@]1(C)O [Geneticin (G418 Sulfate)] | -0.56 |
| C[C@@H]1O[C@@H](O[C@H]2C[C@@H](O)[C@]3(CO)[C@H]4[C@H](O)C[C@]5(C)[C@@H](C6=CC(=O)OC6)CC[C@]5(O)[C@@H]4CC[C@]3(O)C2)[C@H](O)[C@H](O)[C@H]1O [Ouabain] | 0.06 |
| CN1[C@@H]2CC[C@H]1C[C@@H](OC(=O)C(CO)c1ccccc1)C2 (stereo not given in full) [Atropine sulfate monohydrate] | 0.69 |
| CN1[C@@H]2C[C@@H](OC(=O)[C@H](CO)c3ccccc3)C[C@H]1[C@@H]1O[C@@H]12 [Scopolamine HBr trihydrate] | -0.11 |
| CC1(C)SC2C(N)C(=O)N2C1C(=O)O (stereo not given) [6-Aminopenicillanic acid] | 0.97 |
| CC(NC(C)(C)C)C(=O)c1cccc(Cl)c1 (stereo not given) [Amfebutamone (Bupropion) HCl] | -0.25 |
| CC[C@@]1(O)C(=O)OCc2c1cc1n(c2=O)Cc2cc3ccccc3nc2-1 [Camptothecin] | 0.1 |
| COc1ccc2c3c([nH]c2c1)C(C)=NCC3 [Harmaline] | -9.37 |
| Nc1ccncc1 [4-Aminopyridine] | -0.05 |
| O=c1[nH]c2ccccc2n1CCCN1CCC(n2c(=O)[nH]c3cc(Cl)ccc32)CC1 [Domperidone] | 0.56 |
| Nc1nc(N)nc(NC2CC2)n1 [Cyromazine] | 0.57 |
| CCCCCCCCCCCCCCCC[n+]1ccccc1 [Cetylpyridinium Chloride] | 3.46 |
| C=C(C)[C@H]1Cc2c(ccc3c2O[C@@H]2COc4cc(OC)c(OC)cc4[C@@H]2C3=O)O1 [Rotenone (Barbasco)] | 0.29 |
| CC[C@H]1CN2CC[C@]3(C(=O)Nc4ccccc43)[C@@H]2C[C@@H]1/C(=C\OC)C(=O)OC [Rhynchophylline] | 1.19 |
| COc1ccc(C(CN(C)C)C2(O)CCCCC2)cc1 (stereo not given) [Venlafaxine] | 0.35 |
| CC[C@@H](C(N)=O)N1CCCC1=O [Levetiracetam] | -0.62 |
| CN[C@@H]1[C@@H](O)[C@@H](O[C@@H]2[C@@H](O)[C@H](O[C@H]3O[C@H](CN)CC[C@H]3N)[C@@H](N)C[C@H]2N)OC[C@]1(C)O.CN[C@@H]1[C@@H](O)[C@@H](O[C@@H]2[C@@H](O)[C@H](O[C@H]3O[C@H]([C@@H](C)N)CC[C@H]3N)[C@@H](N)C[C@H]2N)OC[C@]1(C)O.CN[C@@H]1[C@@H](O)[C@@H](O[C@@H]2[C@@H](O)[C@H](O[C@H]3O[C@H]([C@@H](C)NC)CC[C@H]3N)[C@@H](N)C[C@H]2N)OC[C@]1(C)O [Gentamicin Sulfate] | -0.75 |
| CN(C)[C@@H]1C(=O)C(C(N)=O)=C(O)[C@@]2(O)C(=O)C3=C(O)c4c(O)cccc4[C@@](C)(O)[C@H]3[C@H](O)[C@@H]12 [Oxytetracycline (Terramycin)] | -0.17 |

| SMILES | z-score of subpopulation abundance |
| --- | --- |
| NCCc1c[nH]c2ccc(O)cc12 [Serotonin HCl] | -0.02 |
| CCN(C)C(=O)Oc1cccc([C@H](C)N(C)C)c1 [Rivastigmine] | 0.75 |
| CCOC(=O)Nc1ccc(NCc2ccc(F)cc2)cc1N [Retigabine] | -1.09 |
| C[N+](C)(C)CCCCCCCCCC[N+](C)(C)C [Decamethonium Bromide] | 0.35 |
| CCC1=C[C@H]2CN3CCc4c([nH]c5ccccc45)[C@](C(=O)OC)(C2)[C@H]13 [Catharanthine] | 0.1 |
| CC(C)N(CCC(C(N)=O)(c1ccccc1)c1ccccn1)C(C)C (stereo not given) [Disopyramide] | -0.64 |
| CC(=O)O[C@H]1C[C@@H]2CC[C@@H]3[C@H](CC[C@@]4(C)[C@H]3C[C@H]([N+]3(C)CCCCC3)[C@@H]4OC(C)=O)[C@@]2(C)C[C@@H]1[N+]1(C)CCCCC1 [Pancuronium dibromide] | -0.06 |
| CCN1CC2(OC(=O)c3ccccc3NC(C)=O)CCC(OC)C34C1C(CC23)C1(O)CC(OC)C2CC4C1(O)C2OC (stereo not given) [Lappaconitine] | 0.23 |
| CNC1CC(N)C(O)C(OC2OC(CO)C(O)C3OC4(OC(C(N)CO)C(O)C(O)C4O)OC23)C1O (stereo not given) [Hygromycin B] | 0.06 |
| C=C[C@H]1CN2CC[C@H]1C[C@H]2[C@H](O)c1ccnc2ccccc12 [Cinchonidine] | 0.45 |
| C#C[C@]1(O)C=C[C@H]2[C@@H]3CCC4=CC(=O)CC[C@@H]4[C@H]3CC[C@@]21CC [Gestodene] | -1.14 |
| CCCN1C[C@H](CSC)C[C@@H]2c3cccc4[nH]cc(c34)C[C@H]21 [Pergolide Mesylate] | -0.77 |
| CN1C(=O)COc2c(C(=O)NC3CN4CCC3CC4)cc(Cl)cc21 (stereo not given) [Azasetron HCl] | 0.66 |
| Oc1cc(Cl)ccc1Oc1ccc(Cl)cc1Cl [Triclosan] | -2.84 |
| O=C(O[C@H]1C[N+]2(CCCOc3ccccc3)CCC1CC2)C(O)(c1cccs1)c1cccs1 [Aclidinium Bromide] | 0.73 |
| CN(C)C(=O)Oc1cccc([N+](C)(C)C)c1 [Neostigmine Bromide] | -0.71 |
| COc1ccc(C(CN(C)C)C2(O)CCCCC2)cc1 (stereo not given) [Venlafaxine HCl] | 0.66 |
| CN(C)[C@@H]1C(=O)C(C(N)=O)=C(O)[C@@]2(O)C(=O)C3=C(O)c4c(O)cccc4[C@@](C)(O)[C@H]3[C@H](O)[C@@H]12 [Oxytetracycline Dihydrate] | -0.39 |
| COc1ccc2[nH]cc(CCN)c2c1 [5-Methoxytryptamine] | 1.16 |
| Cn1cc(C2=C(c3cn(C4CCN(Cc5ccccn5)CC4)c4ccccc34)C(=O)NC2=O)c2ccccc21 | 0.73 |
